Results: PubChem BioAssay AID1159580 (chemical genetic matrix, 2015)
About 2,000 (36%) of roughly 5,500 compounds were called active. Inconclusive results (about 18%) are left out. No stated cut-off is given here; in the data, active means normalized growth mostly below about 0.91 (no sharp cut-off); inconclusive means no clear call, values can overlap the other calls; inactive means mostly above about 0.92. This is one part of the list.

Experiment: chemical genetic growth profiling, strain panel (AID 1159580);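 further: tested at 20 µM; growth read once vehicle control cultures reached saturation at 30 °C; 1 = growth at the plate median or of vehicle wells; lower values mean less growth of the strain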
Conditions: growth OD
[1] = S. cerevisiae deletion strains, locus YGR078C, strain PAC10, active compounds read low
[2] = S. cerevisiae deletion strains, locus YMR263W, strain SAP30, active compounds read low
[3] = S. cerevisiae deletion strains, locus YNL322C, strain KRE1, active compounds read low
[4] = S. cerevisiae deletion strains, locus YPL241C, strain CIN2, active compounds read low
[5] = S. cerevisiae deletion strains, locus YDL101C, strain DUN1, active compounds read low
[6] = S. cerevisiae deletion strains, locus YHR030C, strain SLT2, active compounds read low
[7] = S. cerevisiae deletion strains, locus YAL013W, strain DEP1, active compounds read low
[8] = S. cerevisiae deletion strains, locus YBR229C, strain ROT2, active compounds read low
[9] = S. cerevisiae deletion strains, locus YDL134C, strain PPH21, active compounds read low
[10] = S. cerevisiae deletion strains, locus YDR150W, strain NUM1, active compounds read low
[11] = S. cerevisiae deletion strains, locus YEL061C, strain CIN8, active compounds read low
[12] = S. cerevisiae deletion strains, locus YHR087W, strain rtc3, active compounds read low
[13] = S. cerevisiae deletion strains, locus YJR043C, strain POL32, active compounds read low
[14] = S. cerevisiae deletion strains, locus YJR075W, strain HOC1, active compounds read low
[15] = S. cerevisiae deletion strains, locus YLR039C, strain RIC1, active compounds read low
[16] = S. cerevisiae deletion strains, locus YLR058C, strain SHM2 (second series), active compounds read low
[17] = S. cerevisiae deletion strains, locus YLR085C, strain ARP6, active compounds read low
[18] = S. cerevisiae deletion strains, locus YLR262C, strain YPT6, active compounds read low
[19] = S. cerevisiae deletion strains, locus YML094W, strain GIM5, active compounds read low
[20] = S. cerevisiae deletion strains, locus YMR219W, strain ESC1, active compounds read low
[21] = S. cerevisiae deletion strains, locus YNL128W, strain TEP1, active compounds read low
[22] = S. cerevisiae deletion strains, locus YNL153C, strain GIM3, active compounds read low
[23] = S. cerevisiae deletion strains, locus YNL298W, strain CLA4 (second series), active compounds read low
[24] = S. cerevisiae deletion strains, locus YNR030W, strain Alg12, active compounds read low
[25] = S. cerevisiae deletion strains, locus YPL055C, strain LGE1, active compounds read low
[26] = S. cerevisiae deletion strains, locus YPR135W, strain CTF4, active compounds read low
[27] = S. cerevisiae deletion strains, locus YJL187C, strain SWE1, active compounds read low

Measured: normalized growth

COc1ccc2c(c1)c(CC(=O)N1CCOCC1)c(C)n2C(=O)c1ccc(Cl)cc1
inactive: S. cerevisiae deletion strains, locus YAL040C, strain CLN3, active compounds read low 0.996 | S. cerevisiae deletion strains, locus YCL061C, strain MRC1 (second series), active compounds read low 1.01 | S. cerevisiae deletion strains, locus YDR363W, strain ESC2, active compounds read low 1.03 | S. cerevisiae deletion strains, locus YER002W, strain NOP16, active compounds read low 0.998 | [1] 1.01 | S. cerevisiae deletion strains, locus YGR229C, strain SMI1, active compounds read low 1 | [2] 1.01 | S. cerevisiae deletion strains, locus YNL175C, strain NOP13, active compounds read low 1.01 | S. cerevisiae deletion strains, locus YNL197C, strain WHI3, active compounds read low 1.01 | S. cerevisiae deletion strains, locus YNL224C, strain SQS1, active compounds read low 0.993 | [3] 1.01 | S. cerevisiae deletion strains, locus YOR083W, strain WHI5 (second series), active compounds read low 0.999 | [4] 1.01

Clc1ccc2c(c1)c1ccccc1n2CN1CCOCC1
active: S. cerevisiae deletion strains, locus YDR477W, strain SNF1, active compounds read low 0.541 | S. cerevisiae deletion strains, locus YER123W, strain YCK3, active compounds read low 0.588 | S. cerevisiae deletion strains, locus YER133W, strain GLC7, active compounds read low 0.641 | S. cerevisiae deletion strains, locus YGR040W, strain KSS1, active compounds read low 0.592 | S. cerevisiae deletion strains, locus YGR092W, strain DBF2, active compounds read low 0.208 | [6] 0.679 | S. cerevisiae deletion strains, locus YKL048C, strain ELM1, active compounds read low 0.696 | S. cerevisiae deletion strains, locus YKL067W, strain YNK1, active compounds read low 0.709 | S. cerevisiae deletion strains, locus YKL203C, strain TOR2, active compounds read low 0.598 | S. cerevisiae deletion strains, locus YLR113W, strain HOG1, active compounds read low 0.755 | S. cerevisiae deletion strains, locus YLR403W, strain SFP1, active compounds read low 0.612 | S. cerevisiae deletion strains, locus YNL307C, strain MCK1 (second series), active compounds read low 0.602 | S. cerevisiae deletion strains, locus YOR061W, strain CKA2, active compounds read low 0.558 | S. cerevisiae deletion strains, locus YOR119C, strain RIO1, active compounds read low 0.501 | S. cerevisiae deletion strains, locus YPL031C, strain PHO85, active compounds read low 0.545 | S. cerevisiae deletion strains, locus YPL204W, strain HRR25, active compounds read low 0.641 | S. cerevisiae deletion strains, locus YPL256C, strain CLN2, active compounds read low 0.823
inactive: S. cerevisiae deletion strains, locus YAR019C, strain CDC15, active compounds read low 0.935 | S. cerevisiae deletion strains, locus YBL105C, strain PKC1, active compounds read low 0.941 | S. cerevisiae deletion strains, locus YBR135W, strain CKS1, active compounds read low 0.925 | S. cerevisiae deletion strains, locus YBR136W, strain MEC1, active compounds read low 0.957 | S. cerevisiae deletion strains, locus YBR160W, strain CDC28, active compounds read low 0.945 | S. cerevisiae deletion strains, locus YDL017W, strain CDC7, active compounds read low 0.938 | S. cerevisiae deletion strains, locus YDL028C, strain MPS1, active compounds read low 0.95 | [5] 0.975 | S. cerevisiae deletion strains, locus YDL108W, strain KIN28, active compounds read low 0.949 | S. cerevisiae deletion strains, locus YDL132W, strain cdc53, active compounds read low 0.918 | S. cerevisiae deletion strains, locus YDL214C, strain PRR2, active compounds read low 0.753 | S. cerevisiae deletion strains, locus YDR052C, strain DBF4, active compounds read low 0.951 | S. cerevisiae deletion strains, locus YDR054C, strain cdc34, active compounds read low 0.926 | S. cerevisiae deletion strains, locus YDR226W, strain ADK1, active compounds read low 0.933 | S. cerevisiae deletion strains, locus YFL009W, strain cdc4, active compounds read low 0.934 | S. cerevisiae deletion strains, locus YFL029C, strain CAK1, active compounds read low 0.917 | S. cerevisiae deletion strains, locus YFR003C, strain YPI1, active compounds read low 0.945 | S. cerevisiae deletion strains, locus YFR019W, strain FAB1, active compounds read low 0.894 | S. cerevisiae deletion strains, locus YFR028C, strain CDC14, active compounds read low 0.952 | S. cerevisiae deletion strains, locus YGR052W, strain FMP48, active compounds read low 0.603 | S. cerevisiae deletion strains, locus YHR079C, strain IRE1, active compounds read low 0.79 | S. cerevisiae deletion strains, locus YHR082C, strain KSP1, active compounds read low 0.764 | S. cerevisiae deletion strains, locus YHR205W, strain SCH9, active compounds read low 0.714 | S. cerevisiae deletion strains, locus YIL147C, strain SLN1, active compounds read low 0.944 | S. cerevisiae deletion strains, locus YJL095W, strain BCK1, active compounds read low 0.724 | S. cerevisiae deletion strains, locus YJL128C, strain PBS2, active compounds read low 0.921 | S. cerevisiae deletion strains, locus YJL157C, strain FAR1, active compounds read low 0.722 | S. cerevisiae deletion strains, locus YJR016C, strain ILV3, active compounds read low 0.943 | S. cerevisiae deletion strains, locus YJR066W, strain TOR1 (second series), active compounds read low 0.738 | S. cerevisiae deletion strains, locus YJR066W, strain TOR1, active compounds read low 0.619 | S. cerevisiae deletion strains, locus YKL101W, strain HSL1, active compounds read low 0.728 | S. cerevisiae deletion strains, locus YKL193C, strain SDS22, active compounds read low 0.916 | S. cerevisiae deletion strains, locus YLR133W, strain CKI1, active compounds read low 0.776 | S. cerevisiae deletion strains, locus YML070W, strain DAK1, active compounds read low 0.748 | S. cerevisiae deletion strains, locus YMR001C, strain CDC5, active compounds read low 0.92 | S. cerevisiae deletion strains, locus YMR205C, strain PFK2 (second series), active compounds read low 0.757 | S. cerevisiae deletion strains, locus YMR277W, strain FCP1, active compounds read low 0.929 | S. cerevisiae deletion strains, locus YNL006W, strain LST8, active compounds read low 0.934 | S. cerevisiae deletion strains, locus YNL020C, strain ARK1, active compounds read low 0.771 | S. cerevisiae deletion strains, locus YNL161W, strain CBK1, active compounds read low 0.928 | S. cerevisiae deletion strains, locus YNL183C, strain NPR1, active compounds read low 0.658 | S. cerevisiae deletion strains, locus YNL207W, strain RIO2, active compounds read low 0.914 | S. cerevisiae deletion strains, locus YNL222W, strain SSU72, active compounds read low 0.927 | S. cerevisiae deletion strains, locus YOL078W, strain AVO1, active compounds read low 0.93 | S. cerevisiae deletion strains, locus YOL136C, strain PFK27, active compounds read low 0.72 | S. cerevisiae deletion strains, locus YOR231W, strain MKK1, active compounds read low 0.834 | S. cerevisiae deletion strains, locus YOR329C, strain SCD5, active compounds read low 0.934 | S. cerevisiae deletion strains, locus YPL153C, strain RAD53, active compounds read low 0.786 | S. cerevisiae deletion strains, locus YPL209C, strain IPL1, active compounds read low 0.939 | S. cerevisiae deletion strains, locus YPR025C, strain CCL1, active compounds read low 0.934 | S. cerevisiae deletion strains, locus YPR106W, strain ISR1, active compounds read low 0.94 | S. cerevisiae deletion strains, locus YPR111W, strain DBF20, active compounds read low 0.939 | S. cerevisiae deletion strains, strain NNK1, active compounds read low 0.949 | S. cerevisiae deletion strains, strain TSCII, active compounds read low 0.912

O=S(=O)(CCN1CCOCC1)c1ccc(Cl)cc1
inactive: [7] 0.995 | [8] 0.982 | [5] 0.967 | [9] 0.993 | [10] 1.01 | [11] 0.993 | [1] 0.983 | [6] 1.06 | [12] 0.982 | [13] 1 | [14] 0.998 | [15] 1 | [16] 0.963 | [17] 0.974 | [18] 1.07 | [19] 0.982 | [20] 0.982 | [2] 0.99 | [21] 0.987 | [22] 1.01 | [23] 0.996 | [3] 0.985 | [24] 0.987 | [25] 0.982 | [4] 0.986 | [26] 1.15 | S. cerevisiae strains, strain wild type, active compounds read low 0.976

O=C(O)c1ccc(N=Cc2ccc3c(c2)OCO3)cc1
inactive: [7] 1 | [8] 0.991 | [5] 0.983 | [10] 0.879 | [11] 1.01 | [1] 0.994 | [6] 0.999 | [12] 1 | [27] 0.985 | [13] 0.997 | [14] 0.979 | S. cerevisiae deletion strains, locus YKL190W, strain CNB1, active compounds read low 1 | [15] 0.991 | [16] 0.99 | [17] 1.05 | [18] 0.998 | [19] 1 | [20] 0.988 | S. cerevisiae deletion strains, locus YMR307W, strain GAS1, active compounds read low 1.02 | [21] 1.04 | [22] 0.98 | [23] 1.04 | [3] 0.991 | [24] 1.01 | S. cerevisiae deletion strains, locus YOL006C, strain TOP1, active compounds read low 1.04 | [25] 0.984 | [4] 0.992 | [26] 0.997

O=C(O/N=C\c1ccc2c(c1)OCO2)c1ccccc1Br
inactive: [8] 0.949 | [5] 0.961 | [10] 0.872 | [12] 0.928 | [27] 0.964 | [13] 0.926 | [14] 0.935 | [16] 0.973 | [20] 0.959 | [22] 0.959 | [3] 0.95
active: [7] 0.907 | [9] 0.827 | [11] 0.844 | [1] 0.927 | [6] 0.315 | [15] 0.491 | [17] 0.465 | [18] 0.577 | [19] 0.815 | [2] 0.892 | [23] 0.826 | [24] 0.857 | [25] 0.728 | [4] 0.834 | [26] 0.591
